# Test results reported in PubChem BioAssay AID624170 (National Center for Advancing Translational Sciences (NCATS), 2012).
# About 850 (0.21%) of roughly 410,000 compounds were called active. Where a call stands in place of a potency, no number is given. Not shown: some 2% with an inconclusive outcome. Calls follow the shape of the dose curve; as a rule, active = well fitted inhibition curve with a large enough effect; inconclusive = small, poorly fitted or top-dose-only effect, or another doubt; inactive = no such curve, though single readings can be large or run the other way. For the sample, actives were picked, then their nearest neighbours and some compounds at random. Square brackets hold non-standard residues; d marks the D form. Side chains are listed from the residue outwards. Peptide text beside a SMILES is read from it. * marks the point of attachment. X1 = CCC(C)C(N)C1=NC(C(=O)*)CS1; Orn = NCCC[CH](N)C(=O)O
# Target: Glutaminase kidney isoform, mitochondrial (Homo sapiens) (UniProt O94925)
# Sequence (O94925 whole entry, looked up, canonical isoform): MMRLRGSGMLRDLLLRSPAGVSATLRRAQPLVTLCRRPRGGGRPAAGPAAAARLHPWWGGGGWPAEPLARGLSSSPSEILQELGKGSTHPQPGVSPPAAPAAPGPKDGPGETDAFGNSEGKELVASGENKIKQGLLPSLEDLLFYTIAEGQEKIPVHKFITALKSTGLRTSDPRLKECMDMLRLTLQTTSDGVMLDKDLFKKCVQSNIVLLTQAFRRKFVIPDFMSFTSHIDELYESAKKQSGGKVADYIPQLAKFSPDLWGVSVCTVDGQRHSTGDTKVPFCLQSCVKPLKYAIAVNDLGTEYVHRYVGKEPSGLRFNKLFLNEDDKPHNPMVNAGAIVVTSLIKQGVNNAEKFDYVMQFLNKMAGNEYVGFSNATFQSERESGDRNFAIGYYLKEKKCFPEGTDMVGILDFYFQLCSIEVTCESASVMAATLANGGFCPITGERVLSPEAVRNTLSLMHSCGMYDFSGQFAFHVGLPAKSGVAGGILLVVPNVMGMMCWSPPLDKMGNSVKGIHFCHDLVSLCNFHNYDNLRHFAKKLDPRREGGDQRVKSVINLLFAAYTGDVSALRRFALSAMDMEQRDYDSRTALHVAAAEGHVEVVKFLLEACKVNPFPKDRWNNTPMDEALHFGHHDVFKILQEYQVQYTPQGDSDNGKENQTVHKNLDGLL
# Assay: qHTS for Inhibitors of Glutaminase (GLS)
# Details: GLS enzymatic activity, qHTS titration; series mostly up to 45.5 µM
# From the text: Glutaminase (GLS) catalyzes the hydrolysis of glutamine into glutamate and ammonia. It plays a critical role in glutaminolysis, which is an important energy source for proliferating cells. It was shown that c-Myc, an oncogenic transcription factor known to regulate microRNAs and to stimulate cell proliferation, increases glutamine metabolism by stimulating the expression of GLS via direct suppression of miR23a and miR23b.
# GLS is also thought to play a pathogenic role on HAD using a human HIV-1 infected macrophage system. […] GLS inhibition limits glutamate release and provides neuroprotection against HIV-1 infected macrophages.
# The overall goal of this project is to identify small molecule inhibitors of GLS through quantitative high throughput screening (qHTS) of the MLSMR. A validated potent and selective inhibitor can be used as a tool molecule to further study the pharmacology of its target as well as explore its potential therapeutic application in cancer and inflammatory neurological disorders, such as HIV1-associated dementia (HAD) and multiple sclerosis.
# NIH Chemical Genomics Center [NCGC]
# NIH Molecular Libraries Probe Centers Network [MLPCN]
# Assay Submitter (PI): Barbara S. Slusher, Johns Hopkins University
# Three 3 uL of hKGA is dispensed into black well 1536-well plates in 45 mM KH2PO4 (pH 8.2), 0.02% Tween-20. Then 23 nL of compounds are added through pin tool transfer. To this, 1 uL of 1mM L-Glutamine and 1 uL of a solution of L-Glutamateoxidase, HRP, Amplex red are added. Plate is centrifuged for 25 sec before an initial fluorescence read is obtained on the ViewLux, after 30 min of RT incubation, the final read is taken on the ViewLux.
# Potency is read from the fitted curve at half-maximal effect.
row,SMILES,Potency
1,CC(=O)O[C@]1(C(C)=O)CC[C@@H]2[C@@H]3C=C(C)C4=CC(=O)CC[C@@]4(C)[C@H]3CC[C@]21C,inactive
2,FCOC(C(F)(F)F)C(F)(F)F,inactive
3,COc1ccc(/C(O)=C2/C(=O)C(=O)N(CCCN(C)C)C2c2ccccc2)cc1OC (stereo not drawn),inactive
4,CCC(C)C(N)C1=NC(C(=O)NC(CC(C)C)C(=O)NC(CCC(=O)O)C(=O)NC(C(=O)NCCCCC2NC(=O)C(CC(N)=O)NC(=O)C(CC(=O)O)NC(=O)C(Cc3cnc[nH]3)NC(=O)C(Cc3ccccc3)NC(=O)C(C(C)CC)NC(=O)C(CCCN)NC2=O)C(C)CC)CS1 (stereo not drawn) (cyclo(DNK([Ile-Glu-Leu-X1])[Orn]IFH); configuration not given here),inactive
5,CC(=O)c1ccc(NC(=O)COc2ccccc2-c2nc(-c3ccccc3)no2)cc1,inactive
6,Cc1nc(N2CCOCC2)c2c(C(=O)NCc3cccc(Cl)c3)c(C)oc2n1,inactive
7,COc1ccc(S(=O)(=O)NCc2cccn2Cc2cccc(C)c2)cc1Cl,inactive
8,CC(C)(C)C(=O)NCCCNc1ccc([N+](=O)[O-])cc1,inactive
9,O=S(=O)(N1CCCCC1)N1CCNCC1,15.8 µM (active)
10,Cc1ccc(NC(=O)Cn2sc3ccccc3c2=O)cc1,7.08 µM (active)
11,Cc1cc2nc(NC(=O)c3ccc(S(=O)(=O)N4CCOCC4)cc3)sc2cc1C,inactive
12,Cc1cc(C)c2c(c1)c(C)cc1nnc(SCC(=O)NCc3ccco3)n12,inactive
13,CN1CC(O)c2cc(N=NC(N)=O)c(O)cc21 (stereo not drawn),inactive
14,CNC(=O)CN1C(=O)c2cccnc2Sc2ccccc21,inactive
15,COc1ccc(Br)cc1CNC(=O)c1cc(=O)[nH]c2ccc(S(=O)(=O)N3CCCC3)cc12,inactive
16,Cn1cnc2c1c(=O)n(Cc1c(Cl)cccc1Cl)c(=O)n2C,20 µM (active)
17,Cc1cccc(C(C)C)c1NC(=O)C(NS(=O)(=O)c1cccc2nsnc12)c1ccccc1 (stereo not drawn),inactive
18,Cc1c(Cl)cccc1NC(=O)C1CCCN(c2ncnc3onc(C)c23)C1 (stereo not drawn),inactive
19,Cc1ccccc1C(=O)N(Cc1ccc(N(C)C)cc1)CC1CCCO1 (stereo not drawn),inactive
20,CCCC(=O)O[C@]1(C(=O)COC(=O)CC)CC[C@@H]2[C@@H]3CCC4=CC(=O)CC[C@]4(C)[C@H]3[C@@H](O)C[C@@]21C,inactive
21,COc1ccc(CNC(=O)C(Cc2ccccc2)n2cccc2)cc1 (stereo not drawn),inactive
22,FC(F)(F)C1CCCN(c2nsc3ccccc23)C1 (stereo not drawn),7.94 µM (active)

row,SMILES,Potency
1,CC(=O)OC1C([N+]2(C)CCCCC2)C[C@H]2C3CC[C@H]4C[C@H](OC(C)=O)C([N+]5(C)CCCCC5)CC4(C)C3CCC12C (stereo partly drawn),inactive
2,CN(C(=O)COC(=O)c1cc(-c2ccco2)nc2ccccc12)C1CCS(=O)(=O)C1 (stereo not drawn),10 µM (active)
3,COc1ccc(N2CCN(S(=O)(=O)CCNC(=O)C(c3ccccc3)c3ccccc3)CC2)cc1,inactive
4,COc1ccc(CCNC(=O)CCCCn2c(=O)c3ccccc3n(Cc3ccccc3)c2=O)cc1OC,inactive
5,CCCOc1ccc(/C(O)=C2/C(=O)C(=O)N(CCN(C)C)C2c2ccc(OC)c(OC)c2)cc1 (stereo not drawn),inactive
6,CCN1C(=O)c2ccccc2S(=O)c2ccc(C(=O)NCc3ccc(F)cc3)cc21 (stereo not drawn),inactive
7,CC1(C)O[C@@H]2C[C@@H]3[C@H]4C[C@@H](F)C5=CC(=O)C=C[C@]5(C)[C@@]4(F)[C@@H](O)C[C@]3(C)[C@]2(C(=O)CO)O1,inactive
8,C=CC1=C(C(=O)O)N2C(=O)[C@@H](NC(=O)/C(=N\OCC(=O)O)c3csc(N)n3)[C@H]2SC1,12.6 µM (active)
9,CCN(C(=O)COC(=O)/C=C/c1nc2ccccc2s1)C1CCS(=O)(=O)C1 (stereo not drawn),inactive
10,O=C1CSC(=S)N1/N=C/c1ccc(O)c([N+](=O)[O-])c1,inactive
11,CC1(C)S[C@@H]2[C@H](NC(=O)COc3ccccc3)C(=O)N2C1C(=O)OCc1ccccc1 (stereo partly drawn),inactive
12,C=C(C)C(=O)Nc1cccc(C2=NOC3(C2)C[C@H](C(N)=O)N(C(=O)C(c2ccccc2)c2ccccc2)C3)c1 (stereo partly drawn),14.1 µM (active)
13,CCCc1c2oc(C(=O)O)cc(=O)c2cc2c(=O)cc(C(=O)O)n(CC)c12,inactive
14,O=C(O)c1ccc2c(c1)N(Cc1ccc(F)cc1)C(=O)c1ccccc1S2=O (stereo not drawn),inactive
15,COCCCn1c(Cc2csc(Nc3cccc(Cl)c3)n2)nnc1SCC(=O)OC1CCCCC1,12.6 µM (active)
16,Cc1cccc(C(=O)Nc2ccc(-c3nc4ccccc4s3)c(C)c2)c1,inactive
17,CC1(C)OC2CC(=O)OC[C@@]23C1CC(=O)[C@]1(C)C3CC[C@@]2(C)C(c3ccoc3)OC(=O)C3O[C@@]321 (stereo partly drawn),inactive
18,Cn1cnc2c1c(=O)n(Cc1ccccc1C#N)c(=O)n2C,inactive
19,CCOC(=O)c1cc2c(=O)n3ccccc3nc2n(CC2CCCO2)c1=NC(=O)c1ccc(C(C)(C)C)cc1 (stereo not drawn),inactive
20,CCOC(=O)Cc1cccc(-c2cc(CCCCCCc3ccc(O[C@H]4O[C@H](COC(C)=O)[C@@H](OC(C)=O)[C@H](OC(C)=O)[C@@H]4OC(C)=O)c(-c4cccc(CC(=O)OCC)c4)c3)ccc2O[C@H]2O[C@H](COC(C)=O)[C@@H](OC(C)=O)[C@H](OC(C)=O)[C@@H]2OC(C)=O)c1,inactive
21,O=S(O)CNc1ccc(S(=O)(=O)c2ccc(NCS(=O)O)cc2)cc1,inactive
22,COc1ccc(Cl)cc1S(=O)(=O)Nc1cccc(C(=O)O)c1,inactive

row,SMILES,Potency
1,Cc1cccc(NC(=O)CSc2nc(-c3ccco3)cc(C(F)(F)F)n2)c1C,inactive
2,CCOC(=O)c1ccccc1NC(=O)CCc1c(C)nc2c(c1C)c(=O)n(C)c(=O)n2C,inactive
3,CCOc1cc(/C=N/n2cnnc2)c(Br)cc1O,inactive
4,COc1ccc(-c2ccc(=O)n(CC(=O)Nc3ccc(Br)cc3F)n2)cc1,inactive
5,Cn1c(=O)c2c(nc(NCCc3ccccc3)n2Cc2ccccc2Br)n(C)c1=O,inactive
6,CC1(C)OC[C@@H](COC(=O)CCc2ccc(OC[C@@H](O)CNCCNC(=O)N3CCOCC3)cc2)O1,inactive
7,Cc1ccc(Cn2c(CNC(=O)Cc3cccc(C)c3)nc3cccnc32)cc1,inactive
8,CCC(C)Nc1oc(-c2ccc(COc3ccc(Cl)cc3)o2)nc1C#N (stereo not drawn),inactive
9,Cn1c(SCC(=O)N/N=C/c2ccc(O)c(O)c2)nc2ccccc21,17.8 µM (active)
10,NNc1nnc(NN)c2ccccc12,inactive
11,OCC(CO)NC1C[C@](O)(CO)[C@@H](O)[C@H](O)[C@H]1O (stereo partly drawn),inactive
12,C=Cc1ccc(C(=O)N2CCCC(CCC(=O)N3CCN(c4ccccn4)CC3)C2)cc1 (stereo not drawn),17.8 µM (active)
13,Cc1c(O)cc2c(c1C)O[C@](C)(CCC[C@H](C)CCC[C@H](C)CCCC(C)C)CC2,inactive
14,O=C(CCSCc1ccccc1F)N1CCN(c2ccc(Cl)cc2)CC1,inactive
15,CCOc1ccc(N/C(N)=N/c2nc(C)c(C)c(=O)[nH]2)cc1,inactive
16,CCCC[C@H]1C(=O)N(c2ccccc2)N(c2ccc(O)cc2)C1=O,inactive
17,CCN(CC)S(=O)(=O)c1ccc2c3c(cccc13)C(=O)S2,inactive
18,COc1ccc2c(c1)c(=O)c(S(=O)(=O)c1ccc(F)cc1)cn2CC(=O)Nc1ccc(C)cc1C,inactive
19,COc1cc(C(=O)N2CCC(c3ccncc3)CC2)cc(OC)c1OC,inactive
20,COc1ccc(NC(=O)c2sc3nc[nH]c(=O)c3c2C)cc1,inactive
21,Cc1cc(C)c2nc(SCC(=O)N(C)C3CCS(=O)(=O)C3)cc(C)c2c1 (stereo not drawn),inactive
22,CCOC(=O)c1ccc(NC(=O)CSc2nc3c([nH]c4ccccc43)c(=O)n2C)cc1,inactive

row,SMILES,Potency
1,O=C(Nc1ccccc1Cl)N1CCC(CN2CCCC2)CC1,inactive
2,N#C/C(=C\c1cccc(F)c1)c1nc(-c2cc3c(ccc4ccccc43)oc2=O)cs1,inactive
3,COC(=O)CCCCC1=CCC2C(=O)C=C(O)C2C1 (stereo not drawn),12.6 µM (active)
4,COc1cc(/C=C/C(=O)O)cc(S(=O)(=O)Nc2ccccc2SC)c1OC,inactive
5,Cc1ccc(CSc2nc3ccsc3c(=O)n2CCC(C)C)cc1,inactive
6,CC[C@]1([C@H]2O[C@@H]([C@@H]3O[C@](O)(CO)[C@@H](C)C[C@H]3C)C[C@H]2C)CC[C@@H]([C@]2(C)CC[C@@]3(C[C@@H](O)[C@@H](C)[C@@H]([C@H](C)[C@H](OC)[C@H](C)C(=O)O)O3)O2)O1,inactive
7,NC(=O)C(=O)N/N=C/c1ccc([N+](=O)[O-])o1,inactive
8,O=C(Nc1ccc(O)cc1)c1ccccc1O,inactive
9,CCC(C)C1OC2(C=CC1C)CC1CC(C/C=C(/C)C(OC3CC(OC)C(OC4CC(OC)C(NC(C)=O)C(C)O4)C(C)O3)C(C)/C=C\C=C3\COC4C(O)C(C)=CC(C(=O)O1)C34O)O2 (stereo not drawn),inactive
10,CC(C)OCCCNc1nc2c(c(=O)n(Cc3ccccc3F)c(=O)n2C)n1C,12.6 µM (active)
11,CCOC(=O)Nc1ccc2c(c1)N(C(=O)CN1CCN3CCCC3C1)c1ccccc1CC2 (stereo not drawn),inactive
12,COc1ccc(OC)c(-c2noc(N3CCN(c4cc(Cl)ccc4C)CC3)n2)c1,inactive
13,CCN1C(=O)c2cccc3c(S(=O)(=O)Nc4ccccc4O)ccc1c23,11.2 µM (active)
14,COc1cccc(-n2c(SCC(=O)NC3CCCCC3)nc3n[nH]c(C)c3c2=N)c1,10 µM (active)
15,COc1ccc(N2CCN(c3cc(C)nc4nncn34)CC2)cc1,inactive
16,COc1ccccc1Cn1c(=S)[nH]c2cc(C(=O)N3CCN(C)CC3)ccc2c1=O,12.6 µM (active)
17,C=C1C(=CC=C2CCC[C@@]3(C)[C@@H]2CC[C@H]3[C@H](C)CCCC(C)C)C[C@@H](O)C[C@@H]1O,inactive
18,CC(C)c1ccc(NS(=O)(=O)c2ccc3[nH]cc(C(=O)NC4CCCC4)c(=O)c3c2)cc1,inactive
19,COc1cc([C@@H]2c3cc4c(cc3[C@@H](O[C@@H]3O[C@@H]5CO[C@@H](C)O[C@H]5[C@H](O)[C@H]3O)[C@H]3COC(=O)[C@H]23)OCO4)cc(OC)c1OP(=O)(O)O,inactive
20,NNc1nnc(Cc2ccncc2)c2ccccc12,inactive
21,CC(C)(C)c1ccc(S(=O)(=O)N2CCN(C(=O)c3cc(-c4ccc(Br)cc4)n[nH]3)CC2)cc1,inactive
22,CCOc1ccc(NC(=O)c2c(NC(=O)Cc3ccccc3)sc3c2CCC(C)C3)cc1 (stereo not drawn),inactive
